From ChEMBL document CHEMBL1961873, “Compounds: GSK PKIS; Assays: Nanosyn kinase panel” (2012)

How the values were obtained:
[1] = molecular target: T1, Tyrosine-protein kinase receptor TYRO3 (Homo sapiens) (UniProt Q06418); conditions: at 1 µM
T1 sequence (whole entry): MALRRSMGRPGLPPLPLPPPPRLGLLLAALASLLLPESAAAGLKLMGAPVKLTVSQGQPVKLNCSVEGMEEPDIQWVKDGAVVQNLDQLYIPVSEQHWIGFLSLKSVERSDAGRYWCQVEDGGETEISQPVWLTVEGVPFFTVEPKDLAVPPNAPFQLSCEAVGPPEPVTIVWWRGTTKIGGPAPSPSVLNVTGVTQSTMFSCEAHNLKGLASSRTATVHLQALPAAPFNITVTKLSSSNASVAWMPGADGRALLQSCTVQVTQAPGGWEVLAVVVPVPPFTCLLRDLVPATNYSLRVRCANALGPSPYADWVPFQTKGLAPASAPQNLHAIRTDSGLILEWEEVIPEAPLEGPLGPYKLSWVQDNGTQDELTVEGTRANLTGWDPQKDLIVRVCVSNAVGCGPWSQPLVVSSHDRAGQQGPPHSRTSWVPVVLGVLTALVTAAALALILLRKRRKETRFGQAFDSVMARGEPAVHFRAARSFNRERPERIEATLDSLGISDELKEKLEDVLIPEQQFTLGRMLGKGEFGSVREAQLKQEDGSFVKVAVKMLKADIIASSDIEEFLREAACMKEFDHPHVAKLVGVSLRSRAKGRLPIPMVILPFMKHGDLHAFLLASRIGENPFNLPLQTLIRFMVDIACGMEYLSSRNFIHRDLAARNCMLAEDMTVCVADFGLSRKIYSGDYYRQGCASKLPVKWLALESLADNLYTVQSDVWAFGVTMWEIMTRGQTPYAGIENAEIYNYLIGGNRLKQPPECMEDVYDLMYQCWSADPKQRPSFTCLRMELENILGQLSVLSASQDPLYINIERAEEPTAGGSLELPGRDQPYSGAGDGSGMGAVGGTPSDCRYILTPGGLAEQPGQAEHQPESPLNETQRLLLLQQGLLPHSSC

[2] = molecular target: Tyrosine-protein kinase Yes (Homo sapiens) (UniProt P07947); conditions: at 0.1 µM
[3] = molecular target: Tyrosine-protein kinase Yes (Homo sapiens) (UniProt P07947); conditions: at 1 µM
[4] = molecular target: T2, Tyrosine-protein kinase ZAP-70 (Homo sapiens) (UniProt P43403); conditions: at 0.1 µM
T2 sequence (whole entry): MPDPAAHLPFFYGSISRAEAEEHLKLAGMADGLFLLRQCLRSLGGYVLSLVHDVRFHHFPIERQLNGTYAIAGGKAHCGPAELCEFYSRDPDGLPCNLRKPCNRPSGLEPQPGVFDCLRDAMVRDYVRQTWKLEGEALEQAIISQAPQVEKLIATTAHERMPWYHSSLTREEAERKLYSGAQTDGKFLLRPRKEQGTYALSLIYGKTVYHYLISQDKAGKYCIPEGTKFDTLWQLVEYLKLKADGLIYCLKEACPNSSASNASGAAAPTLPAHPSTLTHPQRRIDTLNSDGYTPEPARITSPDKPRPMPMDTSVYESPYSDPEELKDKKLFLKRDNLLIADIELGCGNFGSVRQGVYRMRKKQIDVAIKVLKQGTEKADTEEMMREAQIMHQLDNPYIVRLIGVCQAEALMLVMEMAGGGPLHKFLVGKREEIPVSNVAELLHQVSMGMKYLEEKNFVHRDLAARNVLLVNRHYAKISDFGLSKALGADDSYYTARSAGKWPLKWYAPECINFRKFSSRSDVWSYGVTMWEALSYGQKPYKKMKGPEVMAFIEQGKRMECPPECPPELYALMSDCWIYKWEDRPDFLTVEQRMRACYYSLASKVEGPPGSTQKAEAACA

[5] = molecular target: T2, Tyrosine-protein kinase ZAP-70 (Homo sapiens); conditions: at 1 µM
[6] = molecular target: Serine/threonine-protein kinase B-raf (Homo sapiens) (UniProt P15056); conditions: at 0.1 µM
[7] = molecular target: Serine/threonine-protein kinase B-raf (Homo sapiens) (UniProt P15056); conditions: at 1 µM
[8] = tested on: Serine/threonine-protein kinase B-raf (Homo sapiens), P15056 [V600E]; conditions: at 0.1 µM
[9] = tested on: Serine/threonine-protein kinase B-raf (Homo sapiens), P15056 [V600E]; conditions: at 1 µM
[10] = molecular target: RAF proto-oncogene serine/threonine-protein kinase (Homo sapiens) (UniProt P04049); conditions: at 0.1 µM
[11] = molecular target: RAF proto-oncogene serine/threonine-protein kinase (Homo sapiens) (UniProt P04049); conditions: at 1 µM
[12] = molecular target: T3, Interleukin-1 receptor-associated kinase 4 (Homo sapiens) (UniProt Q9NWZ3); conditions: at 0.1 µM
T3 sequence (whole entry): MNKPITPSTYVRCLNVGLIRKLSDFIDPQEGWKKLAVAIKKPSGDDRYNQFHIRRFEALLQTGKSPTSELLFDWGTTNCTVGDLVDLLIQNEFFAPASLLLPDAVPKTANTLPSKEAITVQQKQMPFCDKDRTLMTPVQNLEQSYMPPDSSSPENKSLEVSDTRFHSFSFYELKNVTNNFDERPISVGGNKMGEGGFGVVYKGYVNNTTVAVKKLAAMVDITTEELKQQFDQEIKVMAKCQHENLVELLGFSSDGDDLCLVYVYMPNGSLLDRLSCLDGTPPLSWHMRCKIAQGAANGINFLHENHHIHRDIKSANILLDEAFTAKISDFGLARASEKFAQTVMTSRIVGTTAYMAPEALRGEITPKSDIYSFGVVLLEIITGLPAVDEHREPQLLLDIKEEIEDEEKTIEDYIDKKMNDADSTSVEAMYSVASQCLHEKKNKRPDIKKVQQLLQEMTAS

[13] = molecular target: T3, Interleukin-1 receptor-associated kinase 4 (Homo sapiens); conditions: at 1 µM
[14] = molecular target: Leucine-rich repeat serine/threonine-protein kinase 2 (Homo sapiens) (UniProt Q5S007); conditions: at 0.1 µM
[15] = molecular target: Leucine-rich repeat serine/threonine-protein kinase 2 (Homo sapiens) (UniProt Q5S007); conditions: at 1 µM
[16] = tested on: Leucine-rich repeat serine/threonine-protein kinase 2 (Homo sapiens), Q5S007 [G2019S]; conditions: at 0.1 µM
[17] = tested on: Leucine-rich repeat serine/threonine-protein kinase 2 (Homo sapiens), Q5S007 [G2019S]; conditions: at 1 µM

Chain of Leucine-rich repeat serine/threonine-protein kinase 2 (Homo sapiens) (Q5S007 whole entry): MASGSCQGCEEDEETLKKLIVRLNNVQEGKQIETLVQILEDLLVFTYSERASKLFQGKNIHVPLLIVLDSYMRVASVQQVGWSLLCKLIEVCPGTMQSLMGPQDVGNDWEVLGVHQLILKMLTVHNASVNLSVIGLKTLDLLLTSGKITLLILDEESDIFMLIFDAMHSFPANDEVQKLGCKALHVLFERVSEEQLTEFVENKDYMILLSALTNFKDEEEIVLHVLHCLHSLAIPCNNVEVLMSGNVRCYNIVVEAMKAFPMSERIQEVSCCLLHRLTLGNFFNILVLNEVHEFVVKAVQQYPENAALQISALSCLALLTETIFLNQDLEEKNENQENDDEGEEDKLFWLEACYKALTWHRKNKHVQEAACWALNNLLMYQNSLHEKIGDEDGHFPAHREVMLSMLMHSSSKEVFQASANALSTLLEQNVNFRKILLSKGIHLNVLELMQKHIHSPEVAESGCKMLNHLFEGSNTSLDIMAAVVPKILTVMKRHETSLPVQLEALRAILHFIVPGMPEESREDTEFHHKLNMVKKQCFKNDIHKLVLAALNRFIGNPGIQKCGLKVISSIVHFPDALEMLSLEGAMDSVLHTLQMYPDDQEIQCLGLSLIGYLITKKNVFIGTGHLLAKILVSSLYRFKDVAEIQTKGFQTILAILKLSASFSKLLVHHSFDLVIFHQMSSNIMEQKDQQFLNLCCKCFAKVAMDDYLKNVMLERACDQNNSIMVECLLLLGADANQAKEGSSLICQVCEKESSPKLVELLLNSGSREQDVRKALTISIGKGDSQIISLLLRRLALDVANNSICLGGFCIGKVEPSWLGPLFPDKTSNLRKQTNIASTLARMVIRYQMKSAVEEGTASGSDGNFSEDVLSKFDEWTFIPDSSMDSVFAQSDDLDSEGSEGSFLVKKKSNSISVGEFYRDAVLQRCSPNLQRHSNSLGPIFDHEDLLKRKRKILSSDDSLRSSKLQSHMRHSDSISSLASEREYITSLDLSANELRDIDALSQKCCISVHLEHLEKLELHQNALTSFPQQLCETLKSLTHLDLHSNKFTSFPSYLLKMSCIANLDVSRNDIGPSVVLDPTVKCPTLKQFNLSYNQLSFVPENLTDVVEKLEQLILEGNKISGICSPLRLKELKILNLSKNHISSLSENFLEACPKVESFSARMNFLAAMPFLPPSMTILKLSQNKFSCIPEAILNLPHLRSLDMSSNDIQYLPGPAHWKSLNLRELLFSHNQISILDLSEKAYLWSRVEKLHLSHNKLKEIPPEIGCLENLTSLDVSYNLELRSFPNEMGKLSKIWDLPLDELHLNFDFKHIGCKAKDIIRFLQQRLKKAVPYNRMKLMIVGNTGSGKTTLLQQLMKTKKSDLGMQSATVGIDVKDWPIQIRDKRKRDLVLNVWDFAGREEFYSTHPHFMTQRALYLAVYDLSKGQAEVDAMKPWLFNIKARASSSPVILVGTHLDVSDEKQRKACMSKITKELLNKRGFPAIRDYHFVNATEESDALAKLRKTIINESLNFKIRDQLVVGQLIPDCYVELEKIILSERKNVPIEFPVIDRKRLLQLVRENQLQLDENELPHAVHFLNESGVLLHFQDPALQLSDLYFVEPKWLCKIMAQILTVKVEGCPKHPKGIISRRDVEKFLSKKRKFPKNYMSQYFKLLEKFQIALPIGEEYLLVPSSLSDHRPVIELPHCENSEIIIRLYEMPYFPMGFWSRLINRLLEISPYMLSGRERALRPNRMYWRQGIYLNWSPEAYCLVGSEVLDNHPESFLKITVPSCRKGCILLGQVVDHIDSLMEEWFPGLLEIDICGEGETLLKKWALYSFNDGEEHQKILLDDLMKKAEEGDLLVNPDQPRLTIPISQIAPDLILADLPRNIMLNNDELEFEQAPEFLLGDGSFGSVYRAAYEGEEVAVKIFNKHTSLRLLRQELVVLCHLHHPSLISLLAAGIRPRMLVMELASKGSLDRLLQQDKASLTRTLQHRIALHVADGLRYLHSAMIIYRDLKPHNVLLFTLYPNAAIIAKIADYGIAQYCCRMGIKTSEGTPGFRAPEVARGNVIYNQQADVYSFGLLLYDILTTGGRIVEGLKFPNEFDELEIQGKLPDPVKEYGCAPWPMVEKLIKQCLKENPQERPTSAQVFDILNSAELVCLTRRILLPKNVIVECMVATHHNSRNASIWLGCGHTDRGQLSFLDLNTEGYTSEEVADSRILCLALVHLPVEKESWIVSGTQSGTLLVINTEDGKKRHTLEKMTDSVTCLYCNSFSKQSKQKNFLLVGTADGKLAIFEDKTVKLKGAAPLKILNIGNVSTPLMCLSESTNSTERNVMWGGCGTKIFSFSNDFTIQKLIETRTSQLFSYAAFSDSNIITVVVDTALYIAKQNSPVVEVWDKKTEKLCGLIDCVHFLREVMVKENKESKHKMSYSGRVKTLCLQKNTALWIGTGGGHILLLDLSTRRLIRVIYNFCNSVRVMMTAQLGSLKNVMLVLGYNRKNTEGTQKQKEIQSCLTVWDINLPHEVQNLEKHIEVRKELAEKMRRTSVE
Chain of Serine/threonine-protein kinase B-raf (Homo sapiens) (P15056 whole entry): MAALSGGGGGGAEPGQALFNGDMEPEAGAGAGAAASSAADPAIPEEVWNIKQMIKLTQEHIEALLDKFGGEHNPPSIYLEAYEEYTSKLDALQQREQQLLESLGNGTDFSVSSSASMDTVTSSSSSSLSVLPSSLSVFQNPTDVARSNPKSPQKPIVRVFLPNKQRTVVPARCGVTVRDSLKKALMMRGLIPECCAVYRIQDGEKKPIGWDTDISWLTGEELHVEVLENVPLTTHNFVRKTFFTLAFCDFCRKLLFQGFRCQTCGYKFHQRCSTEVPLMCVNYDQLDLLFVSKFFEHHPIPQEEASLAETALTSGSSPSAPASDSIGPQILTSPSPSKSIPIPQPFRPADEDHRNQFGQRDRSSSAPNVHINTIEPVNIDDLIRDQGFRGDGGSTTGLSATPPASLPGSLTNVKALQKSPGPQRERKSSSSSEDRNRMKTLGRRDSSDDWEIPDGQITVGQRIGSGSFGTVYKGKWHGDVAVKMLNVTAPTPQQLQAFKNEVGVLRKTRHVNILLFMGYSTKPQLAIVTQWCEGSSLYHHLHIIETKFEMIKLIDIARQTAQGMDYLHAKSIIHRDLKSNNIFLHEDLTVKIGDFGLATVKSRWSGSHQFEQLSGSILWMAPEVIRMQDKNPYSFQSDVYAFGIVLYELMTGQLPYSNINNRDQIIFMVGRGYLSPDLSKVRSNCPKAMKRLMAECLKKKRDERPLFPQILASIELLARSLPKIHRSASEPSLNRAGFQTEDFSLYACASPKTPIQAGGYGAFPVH
Chain of RAF proto-oncogene serine/threonine-protein kinase (Homo sapiens) (P04049 whole entry): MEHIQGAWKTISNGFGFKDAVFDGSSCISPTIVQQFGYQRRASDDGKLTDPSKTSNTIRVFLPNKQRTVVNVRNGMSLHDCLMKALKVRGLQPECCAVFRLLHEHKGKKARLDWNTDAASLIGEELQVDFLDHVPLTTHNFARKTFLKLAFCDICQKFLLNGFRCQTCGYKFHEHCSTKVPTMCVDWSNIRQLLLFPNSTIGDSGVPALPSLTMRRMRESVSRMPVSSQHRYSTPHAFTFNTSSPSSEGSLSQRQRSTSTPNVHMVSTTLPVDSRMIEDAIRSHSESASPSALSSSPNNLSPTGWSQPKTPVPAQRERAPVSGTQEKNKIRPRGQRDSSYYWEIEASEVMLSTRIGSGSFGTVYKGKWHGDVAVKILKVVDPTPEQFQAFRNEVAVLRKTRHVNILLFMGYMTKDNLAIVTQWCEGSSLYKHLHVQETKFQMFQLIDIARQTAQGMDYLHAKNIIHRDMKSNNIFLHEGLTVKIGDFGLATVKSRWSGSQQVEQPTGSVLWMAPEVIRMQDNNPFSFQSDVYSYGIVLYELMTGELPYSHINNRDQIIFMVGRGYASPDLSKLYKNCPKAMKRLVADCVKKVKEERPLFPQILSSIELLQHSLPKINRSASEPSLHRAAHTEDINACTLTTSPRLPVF
Chain of Tyrosine-protein kinase Yes (Homo sapiens) (P07947 2-543 limits assumed): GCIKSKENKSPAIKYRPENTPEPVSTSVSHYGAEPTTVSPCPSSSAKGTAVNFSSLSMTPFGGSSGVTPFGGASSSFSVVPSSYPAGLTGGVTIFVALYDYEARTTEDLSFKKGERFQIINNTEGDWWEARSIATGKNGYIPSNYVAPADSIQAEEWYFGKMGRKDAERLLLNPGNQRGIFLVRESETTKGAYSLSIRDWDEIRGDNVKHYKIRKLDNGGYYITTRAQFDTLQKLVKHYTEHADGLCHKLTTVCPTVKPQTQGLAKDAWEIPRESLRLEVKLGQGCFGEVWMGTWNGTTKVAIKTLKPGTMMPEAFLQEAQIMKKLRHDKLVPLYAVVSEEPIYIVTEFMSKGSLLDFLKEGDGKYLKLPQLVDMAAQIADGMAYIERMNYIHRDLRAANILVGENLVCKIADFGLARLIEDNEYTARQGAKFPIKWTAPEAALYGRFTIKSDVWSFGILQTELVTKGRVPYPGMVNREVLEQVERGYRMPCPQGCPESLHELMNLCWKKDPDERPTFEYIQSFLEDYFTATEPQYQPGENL
Chain of Serine/threonine-protein kinase B-raf (Homo sapiens), P15056 [V600E] (P15056 whole entry V600E): as the sequence (P15056 whole entry) above, with V600E counted along it
Chain of Leucine-rich repeat serine/threonine-protein kinase 2 (Homo sapiens), Q5S007 [G2019S] (Q5S007 whole entry G2019S): as the sequence (Q5S007 whole entry) above, with G2019S counted along it

Row | SMILES | inhibition [1] [%] | inhibition [2] [%] | inhibition [3] [%] | inhibition [4] [%] | inhibition [5] [%] | inhibition [6] [%] | inhibition [7] [%] | inhibition [8] [%] | inhibition [9] [%] | inhibition [10] [%] | inhibition [11] [%] | inhibition [12] [%] | inhibition [13] [%] | inhibition [14] [%] | inhibition [15] [%] | inhibition [16] [%] | inhibition [17] [%]
1 | COc1ccc(-c2cc3c(N)ncnc3o2)cc1 | 2.56 | 0.83 | 6.69 | -2.99 | -0.14 | -1.18 | -0.19 | -0.23 | 1.67 | 1.23 | -0.66 | -0.28 | 0.08 | 0.9 | 3.63 | 1.45 | 2.82
2 | CCN1CCC(CC(=O)Nc2n[nH]c3nnc(-c4cccc(F)c4F)cc23)CC1 | 1.73 | 2.07 | 5.8 | -0.89 | 0.5 | 3.25 | 2.64 | 2.74 | 1.57 | 10.2 | 10.2 | 0.45 | 1.11 | 2.47 | 4.14 | 2.58 | 4.75
3 | Fc1cccc(COc2ccc(Nc3ncnc4sc(-c5ccco5)cc34)cc2Cl)c1 | 1.85 | 1.73 | 4.21 | 0.85 | 2.41 | 6.56 | 5.32 | 4.59 | 3.4 | -0.33 | 0.89 | 0.84 | 1.26 | 3.64 | 6.42 | 5.67 | 9.11
4 | O=S(=O)(CCNCc1ccc(-c2ccc3ncnc(Nc4ccc(OCc5cccc(F)c5)c(Cl)c4)c3c2)o1)c1ccccc1 | 3 | 3.79 | 7.66 | 2.6 | 1.7 | 8.76 | 8.78 | 6.36 | 6.18 | 1.16 | 1.37 | 2.14 | 2.63 | 4.97 | 4.53 | 6.27 | 9.28
5 | NS(=O)(=O)c1ccc(Nc2ncc(-c3ccccc3)o2)cc1 | 4.49 | 3.4 | 7.73 | 2.88 | 2.94 | 5.82 | 8.2 | 6.65 | 6.08 | -0.15 | -4.28 | -2.68 | 1.92 | 3.47 | 15 | 5.15 | 19.4
6 | CCc1nn2ncccc2c1-c1ccnc(NC2CC2)n1 | 3.06 | 1.2 | 6.6 | 1.02 | -2.31 | 2.93 | 4.97 | 3.84 | 3.79 | 0.39 | -3.3 | 1.42 | 1.5 | 0.11 | 4.02 | 1.77 | 4.72
7 | COc1cc(N2CCN(C(C)C)CC2)ccc1Nc1nc(Nc2ccc(F)cc2C(N)=O)c2cc[nH]c2n1 | 2.95 | 0.75 | 7.33 | 6.3 | 23.5 | 2.3 | 16.1 | 1.62 | 13.7 | 0.33 | -2.24 | 0.7 | 1.94 | 84.9 | 94.8 | 85.4 | 62.5
8 | CCn1c(-c2nonc2N)nc2ccccc21 | 0.63 | -0.03 | -1.08 | 1 | -0.17 | 3.74 | 4.94 | 3.64 | 4.52 | 2.9 | 2.78 | -0.13 | 1.55 | 6.41 | 8.23 | 5 | 13.7
9 | CS(=O)(=O)CCNCc1coc(-c2ccc3ncnc(Nc4ccc(OCc5ccccc5)cc4)c3c2)c1 | 2.91 | 4.14 | 26.2 | 1.16 | 2.06 | 3.09 | 6.31 | 3.49 | 3.25 | 2.12 | 2.03 | 1.8 | 2.23 | 0.86 | 5.65 | 1.72 | 5.71
10 | COC(=O)c1sc(-n2cnc3cc(OC)c(OC)cc32)cc1OCc1ccccc1C(F)(F)F | 2.68 | 6.36 | 27 | 1.17 | 2.18 | 6.09 | 8.51 | 6.02 | 6.69 | 3.34 | 3.19 | -0.1 | 1.88 | 4.15 | 10.7 | 4.24 | 19.4
11 | CC(C)COC(=O)c1ccc2c(c1)/C(=C/Nc1ccc(S(N)(=O)=O)cc1)C(=O)N2 | 17 | 0.49 | 22.1 | -2.35 | 1.21 | 2.66 | 32.8 | 1.68 | 34 | -3.89 | 0.2 | 2.68 | 0.81 | 7.28 | 22.7 | 23.3 | 64.1
12 | CCN(CC)S(=O)(=O)c1ccc(OC)c(Nc2ncc(-c3ccccc3)o2)c1 | 45.8 | 24.2 | 58.6 | 2.08 | -0.02 | 0.42 | 0.29 | -0.35 | 0.01 | 0.35 | -0.65 | 0.75 | 0.8 | 2.62 | 5.16 | 1.76 | 9.32
13 | O=C(O[C@H]1CN[C@H](C#Cc2cc3ncnc(Nc4ccc(Cc5ccccc5)cc4)c3s2)C1)N1CCOCC1 | 0.43 | 7.04 | 38.8 | -0.2 | 2.04 | 3.95 | 4.23 | 3.02 | 3.28 | -1.64 | 0.23 | -0.04 | -0.2 | 1.27 | 2.6 | 2.35 | 3.96
14 | Fc1ccc(-c2nn3ccccc3c2-c2ccncc2)cc1 | 1.25 | 0.18 | 5.66 | 0.73 | 2.32 | 2.84 | 7.13 | 2.64 | 4.72 | -1.45 | -9.31 | 2.69 | 0.14 | 1.66 | 3.74 | 1.38 | 4.57
15 | COc1cc(Nc2nccc(Nc3ccc4c(C)n[nH]c4c3)n2)cc(OC)c1OC | 27.9 | 28.4 | 70.7 | 9.11 | 32.7 | 1.16 | 9.2 | 2.09 | 7 | -7.99 | -9.69 | -1.6 | 6.36 | 9.84 | 17.6 | 10.8 | 43.7
